113 compounds from PubChem BioAssay AID977606 (Broad Institute, 2014) can be followed below.

The campaign covered roughly 1,500 compounds. About 430 (29%) were called active. No rule for the calls is given here. Not all results are given here. A call without a number means that no potency is given here. Potency and affinity values are given separately.

The assay in a line: insulin secretion activators without glucose, dose response, counter-screen for glucose-dependent insulin secretion activators, cell-based, INS-1E, Gaussia luciferase, luminescence, cherry-pick (AID 977606). To be noted: INS-1E Gaussia luciferase insulin secretion, no glucose, 100% = twice neutral-control luminescence; series mostly up to 35 µM. On the technique in general: Counterscreens check selectivity or assay interference.
For `Cc1cc(C)n2ncc(-c3cccc(Br)c3)c2n1`, the call was inactive.

Consider `CCN(CC)C(=O)Cn1c(=O)oc2ccccc21`, for which the compound was called inactive. Regarding `COC(=O)N1CCCCC1c1cc(C(=O)NCc2ccc(Cl)c(Cl)c2)no1` (stereo not drawn), the call was inactive. The same measure for `c1ccc2c(N3CCCCC3)nc(N3CCCC3)nc2c1`: “inactive”; for `CCOC(=O)c1nc(-c2ccccc2)oc1N(C)C`: “inactive”; for `CCOC(=O)c1sc2nc(C)[nH]c(=O)c2c1C`: “inactive”. For `COc1ccc(Cc2nnc(-c3ccccc3)o2)cc1` the value was “inactive”. For `CCCc1nc2n[nH]c(N)c2c2c1COC(C)(C)C2` the value was “inactive”. `O=C(COc1nncc2ccccc12)NCC(F)(F)F`: the compound was classed as inactive.

`O=C(c1cccc(F)c1)N1CCCc2ccccc21`: the outcome was inactive.

With `CCOc1ccc(CCNC(=O)COc2cccc(-n3cnnn3)c2)cc1OCC`, the outcome was inactive.

In the case of `COc1ccc(-c2ccc(=O)n(CC(=O)NC3CCc4ccccc43)n2)cc1OC` (stereo not drawn), the outcome was inactive. `COCc1ccc(C(=O)NC2CCSc3ccccc32)cc1` (stereo not drawn): the compound was classed as inactive. With `CCOc1ccc(C(=O)NCC(=O)OCCN2C(=O)c3ccccc3C2=O)cc1OCC`, the compound was classed as inactive. For `CCOc1ncccc1C(=O)Nc1ncc(C)s1` the value was “inactive”; for `Cc1cc(NCc2ccccn2)nc2ccccc12`, “inactive”; for `O=C(O)CCCC(=O)N1CCN(c2nc(-c3ccccc3)c3ccccc3n2)CC1`, “inactive”. The same measure for `C/C=C1\COC(C(=O)NCc2ccccc2)(C(F)(F)F)C=C1C=C1CCCCC1` (stereo not drawn): “inactive”; for `CC1=NS(=O)(=O)NC(C)(C)C1`: “inactive”. The same measure for `COc1ccc(C2=Nn3c(nnc3-c3ccccc3OC)SC2)cc1OC1CCOC1` (stereo not drawn): “inactive”; for `Cc1ccc2nc(Cl)nc(-c3ccccc3)c2c1`: “inactive”; for `Cc1ccc2nc(N/N=C/c3ccccc3C#N)nc(-c3ccccc3)c2c1`: “inactive”.

Turning to `CCOc1ccc(CCNC(=O)CCNC(=O)c2ccco2)cc1OCC`, the compound was classed as inactive. In the case of `COc1ccc(CCNC(=O)CCc2ccccc2O)cc1OC`, the call was inactive. With `COc1ccc(CCNC(=O)CCc2ccccc2)cc1OC`, the compound was called inactive. The same measure for `N=c1n(CCN2CCCCC2)c2ccccc2n1CC(O)COc1ccccc1` (stereo not drawn): “inactive”. For `Clc1cc(NC2CCCCC2)ncn1` the value was “inactive”.

For `COc1cccc(-c2cc(C(F)(F)F)nc(-n3cncn3)n2)c1`, the compound was classed as inactive. For `CN(C)S(=O)(=O)c1cccc(-c2csc(N/N=C/c3ccco3)n2)c1` the value was “inactive”; for `COc1ccc(CNC(=O)CCn2c(=O)oc3ccccc32)c(OC)c1`, “inactive”; for `Cc1cc(=O)n(Cc2ccccc2)c2ccccc12`, “inactive”. For the compound `CC1(c2ccc(OC(F)F)cc2)NC(=O)N(CC(=O)Nc2cccc(S(N)(=O)=O)c2)C1=O` (stereo not drawn), the result was inactive.

In the case of `CCCn1nc(C(=O)NC2CCCC2)c2ccccc2c1=O`, the compound was classed as inactive.

In the case of `O=c1[nH]nc(-c2ccccc2)c2ccccc12`, the compound was classed as inactive. The same measure for `COc1ccc(CCN(C)C(=O)COc2cccc(-n3cnnn3)c2)cc1OC`: “inactive”; for `CNc1nc(OCC#N)nc(N2CCCCC2)n1`: “inactive”. `Cc1ccc(-n2nnnc2SCc2ccc(C(=O)O)cc2)cc1C`: the call was inactive.

Turning to `C=CCNC(=S)Nc1ccc2cn[nH]c2c1`, the compound was classed as inactive. The same measure for `O=S(=O)(N1CCOCC1)n1c(Cc2ccccc2)nc2ccccc21`: “inactive”; for `O=C(Nc1ccc(F)cc1)N1CCCCN2[C@@H](CO)[C@@H](c3ccc(C#Cc4ccccc4)cc3)[C@@H]2C1`: “inactive”; for `CCN(CC(=O)Nc1ccccc1OC)C(=O)C1CCCC1`: “inactive”. Regarding `COc1ccc(C2=Nn3c(nnc3-c3ccccc3OC)SC2)cc1OCC1CC1`, the outcome was inactive. The same measure for `COc1ccc(C2=NN(C(=O)CCCC(=O)O)C(c3cccs3)C2)cc1OC` (stereo not drawn): “inactive”; for `O=c1[nH]nc(-c2cccs2)c2ccccc12`: “inactive”. Take `CCCc1cc(=O)n2[nH]c(C)c(-c3ccc(Cl)cc3)c2n1`: the compound was called inactive. For `COc1ccc(NC(=O)c2csc(C)c2)cc1OC` the value was “inactive”; for `CCN1CCN(c2ccc(S(=O)(=O)N3CCCCC3)cc2NC(=O)c2cc3ccccc3o2)CC1`, “inactive”; for `CCNC(=O)C1(C)CCCN1C(=O)c1cc(OC)c(OC)c(OC)c1` (stereo not drawn), “inactive”. With `COc1ccc(Nc2c3c(nc4ccccc24)CCC3)cc1`, the call was inactive. In the case of `COc1ccc(/C=N/NC(=O)CN(C2=NS(=O)(=O)c3ccccc32)c2ccccc2)cc1OC`, the result was inactive. The same measure for `O=C(O)COc1ccccc1-c1ccccc1`: “inactive”; for `CCN(c1ccccc1)c1nc(Cl)nc2c1cnn2C`: “inactive”. For the compound `COCCNC(=O)c1cc2c(c(-c3cccc(C#Cc4ccc(OC)c(OC)c4)c3)n1)[C@H](CCO)N(S(=O)C(C)(C)C)C2` (stereo partly drawn), the call was inactive.

For `COc1ccc(C(=O)C2CCCN(C(=O)c3n[nH]c4c3CCCC4)C2)cc1OC` (stereo not drawn), the compound was called inactive. As for `Cn1c(=O)[nH]c(=O)c2c1nc(N1CCCCC1)n2C/C=N/Nc1ccc(C(=O)O)cc1`, the compound was called inactive. Regarding `Cc1cc(-c2ccc(S(=O)(=O)N3CCN(C)CC3)s2)on1`, the call was inactive. Regarding `Cc1cccc(C)c1NC(=O)NC1CCc2ccccc21` (stereo not drawn), the call was inactive. As to `COC(=O)c1ccc(C)c(-n2c(=O)n(Cc3ccccc3)c(=O)c3[nH]cnc32)c1`, the outcome was inactive. The same measure for `COC(=O)c1scc(C)c1NC(=O)CC1NCCNC1=O` (stereo not drawn): “inactive”; for `O=C(c1ccccc1)c1ccc2ccccc2n1`: “inactive”; for `COc1ccc(CCNC(=O)NS(=O)(=O)c2ccc(C)cc2)cc1OC`: “inactive”. For `COc1cc2c(cc1OC)C(CSc1ccccc1C(=O)O)=NC(C)(C)C2` the value was “inactive”; for `Cc1cccc2[nH]c3c(N4CC=C(c5ccc(F)cc5)CC4)ncnc3c12`, “inactive”; for `COc1cc(C)c(C)cc1S(=O)(=O)N1CCCCC1c1cccnc1` (stereo not drawn), “inactive”. On to `C[C@@H]1CC2=C(C(=O)OC(C)(C)O2)[C@H](c2ccc(F)cc2)O1`, for which the outcome was inactive. In the case of `CCCCn1c(=O)n(C)c(=O)c2c3c(sc21)COC(C)(C)C3`, the compound was classed as inactive. `CCOC(=O)c1csc(-c2ccc(OC)c(OC)c2)n1`: the call was inactive. The same measure for `COc1ccc(-c2cc(C(=O)N3CCCCCC3)no2)cc1OC`: “inactive”; for `C[C@@H]1CN([C@H](C)CO)C(=O)CCCn2cc(nn2)CO[C@H]1CN(C)S(=O)(=O)c1cccs1`: “inactive”; for `CCOc1cc(C(=O)N(C)CC(=O)Nc2cccc3ccccc23)ccc1OC`: “inactive”. Take `CCOc1ccc(-c2noc(CCC(=O)NC)n2)cc1OCC`: the compound was called inactive. On to `COc1cc2c(cc1OC)-c1cc(Nc3ccccc3C)nc(=O)n1CC2`, for which the result was inactive. In the case of `CCOc1ccc(CCNC(=O)COC(=O)c2ccc(C)s2)cc1OCC`, the outcome was inactive.

Consider `COc1ccc(C(=O)C2CCCN(Cc3cccn3-c3nccs3)C2)cc1OC` (stereo not drawn), for which the compound was classed as inactive. As for `CN(C)C(=O)c1ccc(-c2ccc([C@@H]3[C@@H](CO)N4C(=O)CN(C(=O)C5CC5)C[C@@H]34)cc2)cc1`, the outcome was inactive.

As to `Cc1c(O)cnc2nn(-c3ccccc3)c(=N)n12`, the outcome was inactive. On to `CCOC(=O)Cc1cc(=O)n2[nH]c(-c3ccc(C)cc3)cc2n1`, for which the compound was called inactive. On to `CC(C)Oc1ccc(Br)cc1C(=O)N/N=C/c1c[nH]c2ccccc12`, for which the call was inactive. The same measure for `CN(C)c1ccc(/C=N/NC(=O)c2ccccc2Cl)cc1`: “inactive”. The same measure for `CCNc1nc(Oc2ccc(C#N)cc2)cc(C(F)(F)F)n1`: “inactive”.

`COc1ccc2oc(-c3ccncc3)cc(=O)c2c1`: the compound was classed as inactive.

Regarding `O=C(Nc1ccc2oc(-c3cccnc3)nc2c1)c1ccc2c(c1)OCCO2`, the compound was classed as inactive. `O=C(Nc1ccc(NC(=O)c2cccs2)cc1)c1ccc2c(c1)OCO2`: the compound was called inactive. As to `CCNc1nc(NCC)nc(N(C#N)C(C)C)n1`, the call was inactive. In the case of `O=C(NC1CCCC1)c1ccc(Cl)c(S(=O)(=O)N2CCOCC2)c1`, the compound was called inactive.

Take `COc1ccc(C(=O)N2CCc3cc(OC)c(OC)cc3C2c2ccc(OC)c(OC)c2)cc1OC` (stereo not drawn): the compound was called inactive. Turning to `COc1ccc(C(=O)Nc2ccccc2C(=O)NCc2cccnc2)cc1OC`, the compound was classed as inactive.

Turning to `O=C(NCc1cccnc1)c1cccc(S(=O)(=O)NCc2ccccc2)c1`, the outcome was inactive. Take `Clc1ccc(-c2cc(CN3CCOCC3)no2)cc1`: the compound was classed as inactive. `Cc1cc(C)n(CC(=O)n2c3ccccc3c3ccccc32)n1`: the compound was called inactive. On to `O=C(c1cccs1)N(Cc1ccc(Cl)cc1)C1CCS(=O)(=O)C1` (stereo not drawn), for which the call was inactive. For `COc1ccc(C(=O)OCC(=O)NC(=O)NC2CCCC2)cc1OC` the value was “inactive”. Regarding `O=C(Nc1ccccc1)Nc1nnc(-c2cccs2)s1`, the call was inactive. For `O=C(O)c1ccc(-n2nnnc2SCc2ccccc2F)cc1` the value was “inactive”.

Turning to `O=C(c1ccco1)N(Cc1ccc(Cl)cc1)C1CCS(=O)(=O)C1` (stereo not drawn), the compound was classed as inactive. `O=C(COc1ccccc1Cl)NNC(=O)c1ccc2nc[nH]c2c1`: the compound was called inactive. In the case of `COc1ccccc1N(CC(=O)NCC1CCCO1)C(=O)CNS(=O)(=O)c1ccc(Cl)cc1` (stereo not drawn), the outcome was inactive.

Turning to `Cc1cc(C)cc(N(C(=O)C(F)(F)F)C(C(=O)NC2CCCCC2)c2cccs2)c1` (stereo not drawn), the compound was called inactive. The same measure for `O=C(NCc1ccccn1)c1ccccc1OCc1ccc(Cl)cc1Cl`: “inactive”; for `COc1ccc2oc(=O)c(C(=O)NCc3ccccn3)cc2c1`: “inactive”; for `CC1CCC(NC(=O)C2COc3ccccc3O2)CC1` (stereo not drawn): “inactive”. Consider `CCCCOC(=O)c1cc(-c2ccc(/C=N/n3cnnc3)o2)ccc1Cl`, for which the outcome was inactive. On to `C=CCc1ccc(OCCOc2ccc(/C=N/n3cnnc3)cc2OCC)c(OC)c1`, for which the compound was called inactive.

Take `N#Cc1c(-c2ccco2)cc(C2CC2)nc1N`: the compound was classed as inactive. The same measure for `COc1cc2c(cc1OC)C(Nc1ccccc1)=NC(C)(C)C2`: “inactive”; for `O=C(NCC1(O)CCCCC1)C1CCC(=O)N(Cc2ccccc2F)C1` (stereo not drawn): “inactive”.

In the case of `NC1=NC(=O)C(Cc2ccc(F)cc2)S1` (stereo not drawn), the result was inactive. As for `COc1cc(OC)c(OC)cc1/C=N/n1c(C)nc2ccccc2c1=O`, the call was inactive. The same measure for `O=C1Nc2cnc(Cl)nc2Nc2ccccc21`: “inactive”.

For the compound `COc1ccc(CN(C)C(=O)c2cc(-c3ccc(OC)c(OC)c3)nc3ccccc23)c(OC)c1`, the outcome was inactive. For the compound `COc1ccc(-c2cc(C(=O)N(C)Cc3ccc(OC)c(OC)c3OC)c3ccccc3n2)cc1OC`, the outcome was inactive. Consider `COc1ccc(F)cc1C(=O)C1CCCN(C(=O)c2ccc(C(C)=O)s2)C1` (stereo not drawn), for which the outcome was inactive. For `Clc1ccc(OCCn2ccnc2)c(Cl)c1` the value was “inactive”.
